Data published in ChEMBL document CHEMBL1201862, “PubChem BioAssay data set” (2004).
Several values for one entry are separate records, joined by “and”; a condition that tells them apart may be missing. Identical values can stand only once. Hit rate of the full screen: of about 400,000 compounds, about 2,100 (0.53%) were called active. Inconclusive results (about 14%) are left out. The sample holds actives, similar compounds and a random draw of the others, so the mix is not that of the screen. No rule for the calls is given here.

Target: Ataxin-2 (Homo sapiens) (UniProt Q99700)
Sequence (Q99700 whole entry): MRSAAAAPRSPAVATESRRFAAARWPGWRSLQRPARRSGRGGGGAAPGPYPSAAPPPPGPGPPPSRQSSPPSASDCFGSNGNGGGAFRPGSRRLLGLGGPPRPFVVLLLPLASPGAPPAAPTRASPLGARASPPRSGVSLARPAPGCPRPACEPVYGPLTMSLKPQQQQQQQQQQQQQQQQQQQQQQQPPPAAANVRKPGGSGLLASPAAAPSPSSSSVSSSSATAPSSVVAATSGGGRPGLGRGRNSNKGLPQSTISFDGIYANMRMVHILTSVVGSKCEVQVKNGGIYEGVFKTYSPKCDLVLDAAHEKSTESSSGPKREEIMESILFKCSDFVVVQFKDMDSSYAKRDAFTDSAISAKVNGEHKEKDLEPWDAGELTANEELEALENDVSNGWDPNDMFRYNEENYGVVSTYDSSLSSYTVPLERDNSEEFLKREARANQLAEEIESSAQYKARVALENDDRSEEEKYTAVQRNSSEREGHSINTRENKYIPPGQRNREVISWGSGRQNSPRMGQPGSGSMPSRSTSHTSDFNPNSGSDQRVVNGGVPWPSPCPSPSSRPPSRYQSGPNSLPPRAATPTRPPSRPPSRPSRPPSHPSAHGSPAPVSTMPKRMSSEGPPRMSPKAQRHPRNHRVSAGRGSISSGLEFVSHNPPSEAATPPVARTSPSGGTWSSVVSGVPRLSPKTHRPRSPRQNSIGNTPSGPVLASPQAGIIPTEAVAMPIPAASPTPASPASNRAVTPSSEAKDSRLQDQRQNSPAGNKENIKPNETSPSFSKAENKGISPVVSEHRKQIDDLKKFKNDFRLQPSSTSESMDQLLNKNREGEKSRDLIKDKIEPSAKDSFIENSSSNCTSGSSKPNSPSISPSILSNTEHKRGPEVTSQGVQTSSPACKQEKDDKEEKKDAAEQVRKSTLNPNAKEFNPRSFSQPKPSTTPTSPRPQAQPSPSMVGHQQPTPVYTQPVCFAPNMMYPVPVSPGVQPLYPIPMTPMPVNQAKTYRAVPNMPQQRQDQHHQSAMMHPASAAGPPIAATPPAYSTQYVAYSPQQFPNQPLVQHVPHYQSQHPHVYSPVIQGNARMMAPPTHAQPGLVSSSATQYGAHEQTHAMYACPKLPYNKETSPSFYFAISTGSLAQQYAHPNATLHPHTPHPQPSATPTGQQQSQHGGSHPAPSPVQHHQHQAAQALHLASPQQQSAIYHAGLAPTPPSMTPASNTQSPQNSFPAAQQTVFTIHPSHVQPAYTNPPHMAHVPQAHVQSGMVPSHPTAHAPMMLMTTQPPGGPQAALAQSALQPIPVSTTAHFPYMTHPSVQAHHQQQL
Experiment: qHTS for Inhibitors of ATXN expression.
Type: functional

**Q.** `CCc1ccc(S(=O)(=O)Nc2ccc(-c3nc4cccnc4s3)cc2)s1` was tested. Which Potency did it give?
**A.** inactive

**Q.** For `CCOC(=O)C1=C(Nc2ccccc2)S/C(=C\c2ccc(OCC(=O)O)c(OCC)c2)C1=O`, which Potency is on record?
**A.** inactive

**Q.** Which Potency does the source give for `CCCCCCCN(c1ccccc1)[C@@H]1C[C@H]2CCCC(=O)N3CC[C@@H](C1)[C@@H]23` here?
**A.** 35.5 µM (active)

**Q.** For `O=C(NCc1ccncc1)c1ccc(NS(=O)(=O)c2ccc(F)cc2)cc1`, which Potency is on record?
**A.** inactive

**Q.** How did the Potency turn out when `Nc1cc2c(cc1O)CCCC2` was run?
**A.** inactive

**Q.** With `COC(=O)c1c(C(=O)OC)c2c(-c3ccccc3)cc3cccc1n32` as the compound, how does the Potency read?
**A.** inactive

**Q.** For `COc1cc(Br)cc(/C=N/NC(=O)Cc2ccccc2)c1O`, which Potency is on record?
**A.** inactive

**Q.** How did the Potency turn out when `CCC/C=C/c1ccc(CN2C(C(C)C)C(=O)N(Cc3cn(CCC4OCCO4)nn3)CCS2(=O)=O)cc1` (stereo not drawn) was run?
**A.** 35.5 µM (active)

**Q.** How did the Potency turn out when `CC1(C)CC(=O)C2=C(C1)N1C(=C(C#N)C2c2ccc(Cl)cc2)N=C(N)c2ccccc21` (stereo not drawn) was run?
**A.** 22.4 µM (active)

**Q.** With `Cc1ccccc1/C=C/c1cccc[n+]1C` as the compound, how does the Potency read?
**A.** inactive

**Q.** With `O=C(Oc1c(-c2ccccc2Cl)oc2ccccc2c1=O)c1ccc(Cl)cc1` as the compound, how does the Potency read?
**A.** inactive

**Q.** Which Potency does the source give for `Oc1ccc(CN2CCc3ccccc3C2)c2cccnc12` here?
**A.** 7.94 µM (active)

**Q.** With `CC(C)(C)c1ccc(C2=CC(c3ccccc3)n3ncnc3N2)cc1` (stereo not drawn) as the compound, how does the Potency read?
**A.** inactive

**Q.** Which Potency does the source give for `CCN(CC)S(=O)(=O)c1ccc(NC(=O)c2ccc3c(=O)n4c(nc3c2)CCCCC4)cc1` here?
**A.** 11.2 µM (active)

**Q.** `COc1cccc(-c2ccc3c(N)c(C(=O)c4ccc(F)cc4)sc3n2)c1` was tested. Which Potency did it give?
**A.** inactive

**Q.** With `Cc1c(Cl)cccc1N/C(SCC(=O)N1CCCCCC1)=C(/C#N)c1nc2ccccc2s1` as the compound, how does the Potency read?
**A.** 25.1 µM (active)

**Q.** How did the Potency turn out when `O=C(O/N=C1\CCS(=O)(=O)c2sccc21)c1ccccc1` was run?
**A.** inactive

**Q.** For `CCCn1c(=O)n(CC(=O)NCC2CCCO2)c(=O)c2c3c(sc21)COC(C)(C)C3` (stereo not drawn), which Potency is on record?
**A.** inactive

**Q.** With `CCCCCCN1C[C@@H](n2cc(-c3ccc(F)cc3)nn2)[C@H](O)C[C@@H]1c1ccc(OC)cc1` as the compound, how does the Potency read?
**A.** 35.5 µM (active)

**Q.** For `CCOC(=O)C1=C(Cc2ccc(Cl)cc2)C(=O)c2ccccc2C1=O`, which Potency is on record?
**A.** 31.6 µM (active)

**Q.** How did the Potency turn out when `Cc1c(C)c(C)c(C(=O)C2CCN(c3ccc([N+](=O)[O-])cn3)CC2)c(C)c1C` was run?
**A.** inactive

**Q.** `N=c1c(S(=O)(=O)c2ccc(Br)cc2)cc2c(=O)n3ccccc3nc2n1Cc1ccco1` was tested. Which Potency did it give?
**A.** inactive

**Q.** How did the Potency turn out when `CC(C)(C)c1ccc(OCCCC(=O)Nc2cccc(S(=O)(=O)N3CCOCC3)c2)cc1` was run?
**A.** 28.2 µM (active)

**Q.** How did the Potency turn out when `Cc1ccn2c(Nc3ccccc3C)c(-c3ccccn3)nc2c1` was run?
**A.** 15.8 µM (active)

**Q.** For `COc1ccc(OC)c(NC(=O)CCN2CCN(C/C=C/c3ccccc3)CC2)c1`, which Potency is on record?
**A.** inactive

**Q.** With `N=c1c(C(=O)NC2CCCCC2)cc2c(=O)n3ccccc3nc2n1Cc1cccnc1` as the compound, how does the Potency read?
**A.** inactive

**Q.** For `CCCCn1c(NC(=O)c2ccco2)c(S(=O)(=O)c2ccc(C)cc2)c2nc3ccccc3nc21`, which Potency is on record?
**A.** inactive

**Q.** With `NC(Cc1ccc([N+](=O)[O-])cc1)=NOC(=O)C(c1ccccc1)c1ccccc1` as the compound, how does the Potency read?
**A.** 25.1 µM (active)

**Q.** Which Potency does the source give for `Brc1cc(-c2ccccc2)nc(-c2ccccc2)n1` here?
**A.** 39.8 µM (active)

**Q.** How did the Potency turn out when `O=C(Cn1ncc(Cl)c(Cl)c1=O)N1CCN(S(=O)(=O)c2ccc3ccccc3c2)CC1` was run?
**A.** 35.5 µM (active)

**Q.** For `C=CCNC(=O)CSc1nc2sc3c(c2c(=O)n1CCCOC)CCC3`, which Potency is on record?
**A.** inactive

**Q.** Which Potency does the source give for `CC(=O)Nc1ccc(S(=O)(=O)NCCc2cn3nc(C)c(C)nc3n2)cc1` here?
**A.** inactive

**Q.** For `Nc1cccc2c1C(=O)N(C(=O)c1cccc(S(=O)(=O)N3CCCC3)c1)C2=O`, which Potency is on record?
**A.** inactive

**Q.** How did the Potency turn out when `O=C(O)c1cc(-c2ccc(-c3ccc(F)cc3)o2)nc2ccccc12` was run?
**A.** inactive

**Q.** `CCN(CC)C(=O)c1cc(-c2ccc3c(c2)OCO3)on1` was tested. Which Potency did it give?
**A.** inactive

**Q.** For `CCOC(=O)C1CCN(C(=O)Nc2ccc3nc(-c4ccco4)c(-c4ccco4)nc3c2)CC1`, which Potency is on record?
**A.** inactive

**Q.** How did the Potency turn out when `CCOC(=O)C1CCN(S(=O)(=O)c2ccc3c4c(cccc24)C(=O)N3CC)CC1` was run?
**A.** inactive

**Q.** How did the Potency turn out when `Cc1ccc(NC(=O)COC(=O)CSC(=S)N2CCOCC2)cc1` was run?
**A.** inactive

**Q.** Which Potency does the source give for `CCCS(=O)(=O)c1nc(S(=O)(=O)c2ccc(C)cc2)c(N2CCN(CCO)CC2)s1` here?
**A.** inactive

**Q.** `Cc1cc(N2CCN(c3ccc(C(F)(F)F)cc3[N+](=O)[O-])CC2)c2ccccc2n1` was tested. Which Potency did it give?
**A.** inactive

**Q.** How did the Potency turn out when `Cc1ccc(S(=O)(=O)Nc2nc3n(n2)C(c2ccc(Cl)cc2)C=C(c2ccccc2)N3)cc1` (stereo not drawn) was run?
**A.** inactive

**Q.** `O=C(N/N=C/c1ccc([N+](=O)[O-])o1)c1cc2ccccc2o1` was tested. Which Potency did it give?
**A.** 10 µM (active)

**Q.** How did the Potency turn out when `CCN(CC)CCOc1ccc(/C(=C(/Cl)c2ccccc2)c2ccccc2)cc1` was run?
**A.** 35.5 µM (active) and 17.8 µM (active)

**Q.** With `Cc1ccc(-n2nc3c(=O)n(C(C)C(=O)NCCc4cccs4)nc(C)c3c2C)cc1` (stereo not drawn) as the compound, how does the Potency read?
**A.** inactive

**Q.** `COc1ccc2nc(N3CCC(C)CC3)c(C#N)cc2c1` was tested. Which Potency did it give?
**A.** inactive

**Q.** Which Potency does the source give for `CCC(NC(=O)Nc1nnc(C(F)(F)F)s1)(C(F)(F)F)C(F)(F)F` here?
**A.** 31.6 µM (active)

**Q.** How did the Potency turn out when `COCCNc1cc(C)nc2cc(-c3ccc(C)cc3)nn12` was run?
**A.** inactive

**Q.** With `CCCCCCN1C[C@H](n2cc(COC(=O)c3ccccc3)nn2)[C@@H](O)C[C@@H]1c1ccc(Cl)cc1` as the compound, how does the Potency read?
**A.** 31.6 µM (active)

**Q.** For `CN1CCN(CC/C=C2/c3ccccc3Sc3ccc(S(=O)(=O)N(C)C)cc32)CC1`, which Potency is on record?
**A.** 35.5 µM (active)

**Q.** With `CCSC1=NCCN1S(=O)(=O)c1ccc2ccccc2c1` as the compound, how does the Potency read?
**A.** inactive

**Q.** How did the Potency turn out when `CCCc1cc(NCCCN(C)C)n2c(nc3ccccc32)c1C#N` was run?
**A.** inactive

**Q.** How did the Potency turn out when `COc1ccc(-c2cc3ccc(O)c(CN4CCC(C)CC4)c3oc2=O)cc1OC` was run?
**A.** inactive

**Q.** `COc1ccc(OC)c(C2CC(=O)N3CN(c4ccccc4F)CSC3=C2C#N)c1` (stereo not drawn) was tested. Which Potency did it give?
**A.** inactive

**Q.** Which Potency does the source give for `Nc1nc(N)c2cc(Sc3ccc(Cl)cc3)ccc2n1` here?
**A.** 35.5 µM (active)

**Q.** With `OC[C@@H]1[C@@H](c2ccc(Cl)cc2)C(c2ccc(F)cc2)=NN1c1ccccc1` as the compound, how does the Potency read?
**A.** inactive

**Q.** With `COCC(=O)N(CCN(C)C)Cc1cc2cc3c(cc2nc1Cl)OCO3` as the compound, how does the Potency read?
**A.** inactive

**Q.** With `O=C(Cn1ncc(Cl)c(Cl)c1=O)NC1CCCCC1` as the compound, how does the Potency read?
**A.** 28.2 µM (active)

**Q.** `COc1cc(/C=C\C(=O)Nc2cc(=O)n(C)c(=O)n2C)cc(OC)c1OC` was tested. Which Potency did it give?
**A.** inactive

**Q.** For `Cc1cc(NN)nc(NS(=O)(=O)c2ccc(Cl)cc2)n1`, which Potency is on record?
**A.** inactive

**Q.** How did the Potency turn out when `Cc1ccc(-c2cc(-c3ccco3)c3c(N)c(C(=O)NN)oc3n2)cc1` was run?
**A.** inactive

**Q.** With `c1cc(-c2sc(-c3ccncc3)c(-c3ccncc3)c2-c2ccncc2)ccn1` as the compound, how does the Potency read?
**A.** inactive

**Q.** `CCOC(=O)CCc1c(C)c2cc3c(c(C)c2oc1=O)OCN(CCc1ccccc1OC)C3` was tested. Which Potency did it give?
**A.** inactive

**Q.** `O=C(CCNC(=O)c1ccc([N+](=O)[O-])cc1)Nc1nccs1` was tested. Which Potency did it give?
**A.** inactive

**Q.** `Cc1ccccc1/C=C/c1cc[n+](C)cc1` was tested. Which Potency did it give?
**A.** inactive

**Q.** For `CSCCC(NC(=O)COc1ccccc1)C(=O)N(C)Cc1c(F)cccc1Cl` (stereo not drawn), which Potency is on record?
**A.** inactive

**Q.** Which Potency does the source give for `N=c1oc2ccccc2cc1-c1nc(-c2ccccc2)cs1` here?
**A.** inactive

**Q.** `CCCn1c(=N)n(CC(=O)c2ccc([N+](=O)[O-])cc2)c2ccccc21` was tested. Which Potency did it give?
**A.** inactive

**Q.** How did the Potency turn out when `CN1CCN(Cc2nc3ccccc3c(=O)n2Cc2nc(-c3ccc4ccccc4c3)cs2)CC1` was run?
**A.** 39.8 µM (active) and 25.1 µM (active)
